For 40 compounds, outcome results are on record in PubChem BioAssay (Tox21).

Inconclusive results are not listed. Calls of active or inactive are those of the source. Calls come from the whole dose curve; as a rule, active = well fitted activation curve with a large enough effect in the signal ratio in the repeat runs (not every such curve was filed as active); inconclusive = weak or mixed curves, or effect the other way; inactive = no such curve, though single readings can be large or run the other way; the % refers to the signal ratio.

Peroxisome proliferator-activated receptor gamma (Homo sapiens), sequence (P37231 whole entry, looked up): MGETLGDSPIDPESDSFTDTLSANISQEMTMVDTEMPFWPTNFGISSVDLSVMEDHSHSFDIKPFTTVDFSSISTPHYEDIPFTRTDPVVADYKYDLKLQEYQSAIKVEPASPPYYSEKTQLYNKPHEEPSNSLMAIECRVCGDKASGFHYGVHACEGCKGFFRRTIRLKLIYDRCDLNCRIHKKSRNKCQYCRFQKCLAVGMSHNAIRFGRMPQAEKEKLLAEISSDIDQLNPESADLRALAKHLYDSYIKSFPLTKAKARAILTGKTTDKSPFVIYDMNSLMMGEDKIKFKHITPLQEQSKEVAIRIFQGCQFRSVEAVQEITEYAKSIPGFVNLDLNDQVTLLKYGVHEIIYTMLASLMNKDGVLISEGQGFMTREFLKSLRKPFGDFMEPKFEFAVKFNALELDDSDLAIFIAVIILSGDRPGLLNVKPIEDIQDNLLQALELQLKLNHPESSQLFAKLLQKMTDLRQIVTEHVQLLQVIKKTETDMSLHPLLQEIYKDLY

This assay concerns the target Peroxisome proliferator-activated receptor gamma (Homo sapiens) (UniProt P37231). The experiment in a line: qHTS assay to identify small molecule agonists of the peroxisome proliferator-activated receptor gamma (PPARg) signaling pathway (AID 743094). The following applies: HEK293H PPARg-UAS-bla, beta-lactamase FRET ratio, 17 h; series mostly up to 57 µM. The source says:
U.S. Tox21 Program National Center for Advancing Translational Sciences [NCATS] NIH Chemical Genomics Center [NCGC] U.S. Environmental Protection Agency [EPA] National Institutes of Environmental Health Sciences [NIEHS] National Toxicology Program [NTP] U.S. Food and Drug Administration [FDA] Tox21 Assay Overview: The peroxisome proliferator-activated receptors (PPARs) are lipid-activated transcription factors of the nuclear receptor superfamily with three distinct subtypes namely PPAR alpha, PPAR delta (also called PPAR beta) and PPAR gamma (PPARg). All these subtypes heterodimerize with Retinoid X receptor (RXR) and these heterodimers regulate transcription of various genes. PPAR-gamma receptor (glitazone receptor) is involved in the regulation of glucose and lipid metabolism. To identify the compounds that activate PPAR-gamma signaling, GeneBLAzer PPAR gamma UAS-bla HEK293H cell line (Invitrogen, Carlsbad, CA, USA) containing a beta-lactamase reporter gene under control of the control of an upstream activator sequence (UAS) stably integrated into HEK293H cells was used to screen Tox21 compound library.
Tox21 Assay Protocol Summary: PPARg-bla cells were dispensed at 3000 cells/6uL/well in 1536-well black wall/clear bottom plates using a Multidrop Combi (Thermo Fisher Scientific, Waltham, MA) dispenser. After the assay plates were incubated at 37C and 5% CO2 for 5 h, 23 nL of compounds dissolved in DMSO, positive controls or DMSO only was transferred to the assay plate by a Pintool station (Kalypsys, San Diego, CA). The assay plates were incubated at 37C for 17 h. After 1 uL of LiveBLAzerTM B/G FRET substrate was added using a Bioraptr Flying Reagent Dispenser (FRD) workstation (Beckman Coulter, Indianapolis, IN, USA), the plates were incubated at room temperature for 1 h, and fluorescence intensity was measured by an Envision plate reader (PerkinElmer, Shelton, CT).
As for `CC1CCCO1` (stereo not given), the outcome was inactive.
For `O=C1OC[C@H](Cc2cccc(O)c2)[C@H]1Cc1cccc(O)c1`, the result was inactive.
On to `CC(C)C1CCC(C(=O)N[C@H](Cc2ccccc2)C(=O)O)CC1` (stereo not given in full), for which the outcome was inactive.
Take `FC(F)(F)C(F)(F)C(F)(F)C(F)(F)CCI`: the outcome was inactive.
On to `CC1CCCC(=O)C1=O` (stereo not given), for which the outcome was inactive.
Take `CC1=CC[C@@]23C[C@@H]1C(C)(C)[C@@H]2CC[C@H]3C`: the outcome was inactive.
With `CCCCCCCCCCCCCOC(=O)CCSCCC(=O)OCCCCCCCCCCCCC` the entry was “inactive”.
Regarding `CNc1c2c(nn1C)CCCC2`, the outcome was inactive.
With `O=P(O)(O)Oc1ccccc1`, the outcome was inactive.
With `CSSc1ccoc1C` the entry was “inactive”; with `CCN(Cc1cccc(S(=O)(=O)O)c1)c1ccc(C(=C2C=CC(=[N+](CC)Cc3cccc(S(=O)(=O)O)c3)C=C2)c2ccccc2S(=O)(=O)[O-])cc1`, “inactive”; with `O=C(O)c1cc(Cl)cc(Cl)c1O`, “inactive”.
With `COC1CCC=CO1` (stereo not given) the entry was “inactive”; with `Nc1cccc2c(N)cccc12`, “inactive”.
Turning to `COc1ccc(-n2nc(C(F)F)cc2-c2ccc(S(C)=O)cc2)cc1` (stereo not given), the outcome was inactive.
As for `O=C(O)c1ccc(O)cc1O`, the outcome was inactive.
With `Cc1cc([N+](=O)[O-])ccc1N`, the result was inactive.
For `COC(=O)c1sccc1S(N)(=O)=O` the value was “inactive”; for `COc1cc(NS(=O)(=O)c2ccc(N)cc2)nc(C)n1`, “inactive”; for `Cc1c(C2(c3cc(Br)c(O)c(Br)c3C)OS(=O)(=O)c3ccccc32)cc(Br)c(O)c1Br`, “inactive”.
Turning to `COc1cc(OC)c2ccc(=O)oc2c1`, the result was inactive.
On to `Oc1ccc2c(c1)Cc1ccccc1-2`, for which the outcome was inactive.
As for `CC[C@H]1OC(=O)[C@H](C)[C@@H](O[C@H]2C[C@@](C)(OC)[C@@H](O)[C@H](C)O2)[C@H](C)[C@@H](O[C@@H]2O[C@H](C)C[C@H](N(C)C)[C@H]2O)[C@](C)(O)C[C@@H](C)CN(C)[C@H](C)[C@@H](O)[C@]1(C)O`, the outcome was inactive.
Take `CN=C(N)NC(=O)Nc1c(C)cccc1C`: the outcome was inactive.
Turning to `O=C(O)CN1C(=O)c2cccc3cccc(c23)C1=O`, the outcome was inactive.
As for `CCCCCCCCCCCCCCN(C)C`, the result was inactive.
For `CC(C)(O)CCc1ccccc1` the value was “inactive”; for `CC1CCC(C(C)CS)CC1S` (stereo not given), “inactive”.
With `COc1ccc(CCN(C)CCCN2CCc3cc(OC)c(OC)cc3CC2=O)cc1OC` the entry was “inactive”.
In the case of `O=C(NC(Cc1cc(=O)[nH]c2ccccc12)C(=O)O)c1ccc(Cl)cc1` (stereo not given), the outcome was inactive.
With `CC(=O)C(C)=O` the entry was “inactive”.
As for `CC(CO)(CO)C(=O)O`, the result was inactive.
In the case of `CCCOC(=O)c1c(Cl)c(Cl)c(Cl)c(Cl)c1C(=O)OCCC`, the outcome was inactive.
As for `CC(O)Cn1cnc2c1c(=O)n(C)c(=O)n2C` (stereo not given), the result was inactive.
With `C/C(C=O)=C\c1ccccc1` the entry was “inactive”; with `Cc1cn([C@H]2C[C@H](F)[C@@H](CO)O2)c(=O)[nH]c1=O`, “inactive”.
For `CCOC(=O)c1c(N)sc2c1CCN(Cc1ccccc1)C2` the value was “inactive”; for `O=C(O)CCC(=O)c1ccc(-c2ccccc2)cc1`, “inactive”.
Take `CCCCOC(=O)CCCCC(=O)OCCCC`: the outcome was inactive.
With `O=C(O)CCCc1c[nH]c2ccccc12` the entry was “inactive”.
